This is part of a sample that, as a whole, favours compounds with a hit. Of some 83,000 tested, about 20% had one in any assay.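 Activity criterion: percent growth below 10, measured after cells in 96-well plates were exposed to a single compound concentration for 48 hours.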 Values without a mark were called inactive. Activity calls are given as the source filed them.

Some test systems named below: SK-MEL-2 melanoma; EKVX NSCLC; UO-31 renal; TK-10 renal; ACHN renal; CAKI-1 renal; A498 renal; CCRF-CEM leukemia; MOLT-4 leukemia.
Assay in all cases: NCI-60 one-dose screen, 48 h (100 = growth as untreated, 0 = no growth, -100 = all killed)
Conditions in all cases: 10 µM unless noted

Regarding `CCC(C)(C)c1ccc(OCCCCCCN2CCN(c3ccncc3)CC2)cc1`, the growth with SK-MEL-2 melanoma was 71.6%; in the test on EKVX NSCLC it was 6.51% (active); in the test with UO-31 renal, 28.2%; in the test with TK-10 renal, 65.2%; in the test with ACHN renal, 48.3%; with CAKI-1 renal, 17.5%. In addition, the growth is 66.1% with A498 renal, -23.4% (active) with CCRF-CEM leukemia and -23.5% (active) in the test with MOLT-4 leukemia.

On to `O=C(c1ccc(Cl)cc1)c1ccc(OCCCN2CCN(c3ccncc3)CC2)cc1`, for which the growth in the test with SK-MEL-2 melanoma was 70.1%; in the test on EKVX NSCLC it was 32.6%; in the test with UO-31 renal, 40%; in the test with TK-10 renal, 82.2%; in the test on ACHN renal, 74%; in the test with CAKI-1 renal it was 56.7%. Moreover, the growth was 80.5% in the test with A498 renal, 21.5% with CCRF-CEM leukemia and 15.7% in the test with MOLT-4 leukemia.

For the compound `CC1(C)CC[C@]2(C(=O)Nc3ccccc3)CC[C@]3(C)C(=CCC4[C@@]5(C)C[C@@H](O)[C@H](O)[C@@](C)(CO)C5CC[C@]43C)C2C1` (some centres not stated), the growth with SK-MEL-2 melanoma is 59.8%; in the test with EKVX NSCLC it was 52.9%; with UO-31 renal, 47.3%; in the test with TK-10 renal, 86.7%; in the test on ACHN renal, 59.9%; in the test with CAKI-1 renal, 44.1%. Also, the growth in the test with A498 renal is 56.9%; with CCRF-CEM leukemia it was 30.4%; in the test on MOLT-4 leukemia, 5.99% (active).

In the case of `Cn1cc(-c2cc3nc(-c4c[nH]c5ccc(Cl)cc45)cc(N)n3n2)c2ccccc21`, the growth in the test on SK-MEL-2 melanoma is -89.8% (active); with EKVX NSCLC it was -88.6% (active); in the test on UO-31 renal, -98.6% (active); in the test with TK-10 renal, -92.1% (active); in the test with ACHN renal, -100% (active); with CAKI-1 renal, -94.6% (active). Moreover, the values for the growth with A498 renal, in the test with CCRF-CEM leukemia and in the test on MOLT-4 leukemia were -62.7% (active), -21.5% (active) and -36.1% (active), respectively.

For the compound `CC(C)Sc1nc(NCCc2c[nH]c3ccccc23)c(C#N)c(-c2ccc(F)cc2)n1`, the growth with SK-MEL-2 melanoma is 70.3%; with EKVX NSCLC, 32.7%; in the test with UO-31 renal it was 44.8%; with TK-10 renal, 96.3%; with ACHN renal, 51.7%; with CAKI-1 renal it was 42.7%. Also, the growth was 42.4% with A498 renal, 11.7% in the test with CCRF-CEM leukemia and 12% with MOLT-4 leukemia.

On to `CCCCCCCCc1ccc(C(=O)Nc2cccc(P(=O)(O)O)c2)cc1`, for which the growth is 106% in the test on SK-MEL-2 melanoma; 103% in the test with EKVX NSCLC; 97.5% in the test on UO-31 renal; 105% in the test with TK-10 renal; 110% in the test on ACHN renal; 93.6% in the test with CAKI-1 renal. Further, the values for the growth in the test on A498 renal, in the test with CCRF-CEM leukemia and in the test with MOLT-4 leukemia were 105%, 79.6% and 98.6%, respectively.

In the case of `Nc1nc(-c2ccccc2)c(N=Nc2ccc([N+](=O)[O-])cc2Cl)s1`, the growth in the test with SK-MEL-2 melanoma was 43.4%; with EKVX NSCLC, 89.2%; in the test on UO-31 renal, 94.9%; in the test with TK-10 renal it was 172%; with ACHN renal, 79.1%; in the test with CAKI-1 renal, 81.2%. The growth in the test on A498 renal was 73.6%; with CCRF-CEM leukemia, 78.7%; with MOLT-4 leukemia, 79%.

For the compound `Nc1nc(C(F)(F)F)cs1`, the growth was 108% with SK-MEL-2 melanoma; 94.5% with EKVX NSCLC; 93.8% in the test with UO-31 renal; 98.1% in the test with TK-10 renal; 113% with ACHN renal; 96.7% in the test on CAKI-1 renal. Besides, the growth in the test on A498 renal is 114%; with CCRF-CEM leukemia, 109%; with MOLT-4 leukemia, 112%.

As for `CCN(CC)c1ccnc(CNCCSC(c2ccccc2)(c2ccccc2)c2ccc(OC)cc2)c1`, the growth with SK-MEL-2 melanoma is -35.8% (active); in the test with EKVX NSCLC, -8.82% (active); in the test on UO-31 renal it was 8.36% (active); with TK-10 renal, 1.59% (active); with ACHN renal it was 12.2%; with CAKI-1 renal it was 0.0931% (active). Also, the figures for the growth in the test on A498 renal, in the test on CCRF-CEM leukemia and in the test on MOLT-4 leukemia were -84.5% (active), -3.59% (active) and 12.9%, respectively.

Consider `CC(C)CSc1nc(NCCc2c[nH]c3ccccc23)c(C#N)c(-c2ccccc2)n1`, for which the growth in the test with SK-MEL-2 melanoma was 75.6%; in the test on EKVX NSCLC it was 39.7%; with UO-31 renal it was 72.2%; in the test with TK-10 renal it was 110%; in the test with ACHN renal, 69.3%; in the test on CAKI-1 renal it was 50.8%. For the same compound, the growth in the test on A498 renal was 67.9%; with CCRF-CEM leukemia, 30.2%; in the test on MOLT-4 leukemia it was 30.7%.

Consider `COc1ccc2[nH]cc(-c3nc(N)nnc3-c3cn(C)c4ncccc34)c2c1`, for which the growth with SK-MEL-2 melanoma was 49.4%; with EKVX NSCLC, 63.7%; in the test with UO-31 renal, 43.9%; with TK-10 renal, 93.1%; in the test on ACHN renal, 67.3%; in the test on CAKI-1 renal it was 38.8%. Further, the growth in the test on A498 renal is 104%; in the test on CCRF-CEM leukemia, 67.7%; in the test with MOLT-4 leukemia it was 41.3%.

Regarding `OCC1(CCCc2ccccc2)CCCN(c2nccc3ccccc23)C1` (configuration not stated), the growth in the test on SK-MEL-2 melanoma was 30.7%; in the test on EKVX NSCLC it was 23.4%; in the test on UO-31 renal it was 26.9%; with TK-10 renal it was 50.1%; with ACHN renal, 51.8%; in the test on CAKI-1 renal, 38.6%. Moreover, the values for the growth with A498 renal, in the test with CCRF-CEM leukemia and with MOLT-4 leukemia were 63.3%, 49.2% and 32.3%, respectively.

On to `O=C(COc1ccc(NC(=O)Nc2ccc(Cl)cc2)cc1)N/N=C/c1ccccc1`, for which the growth is -84.3% (active) in the test with SK-MEL-2 melanoma; -58.5% (active) in the test on EKVX NSCLC; -14% (active) in the test on UO-31 renal; -77.9% (active) with TK-10 renal; -77.4% (active) in the test on ACHN renal; -89.6% (active) in the test on CAKI-1 renal. The figures for the growth with A498 renal, with CCRF-CEM leukemia and in the test with MOLT-4 leukemia were -94.3% (active), -13.7% (active) and 9.72% (active), respectively.
